Some test systems named below: NCI-H23 lung; NCI-H322M lung; HOP-62 NSCLC; NCI-H460 lung; HOP-92 NSCLC; NCI-H522 lung; A549/ATCC NSCLC; 786-0 renal; COLO 205 colon; DU-145 prostate; K-562 leukemia; MALME-3M melanoma; MDA-MB-231 breast; RXF 393 renal; SF-268 CNS; SF-295 CNS; SF-539 CNS; UACC-257 melanoma; M14 melanoma; HCT-15 colon.
What all share (assay): NCI-60 one-dose screen, 48 h (100 = growth as untreated, 0 = no growth, -100 = all killed)
What all share (details): 10 µM unless noted

In PubChem BioAssay (NCI) one finds growth data, which are given here for 8 compounds.

Compounds without any hit were thinned out: in the full panel of roughly 83,000, 20% have a hit.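 For each line, cells grew in 96-well plates with the test compound present at a single concentration for 48 hours.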 Unmarked numbers belong to inactive results. Calls of active or inactive are those of the source. How the source made its calls: active means growth percent below 10; inactive means the rest.

With `O=c1oc2ccc(F)cc2c(=O)n1-c1ccc(Cl)cc1F`, the growth is 4.57% (active) in the assay on NCI-H23 lung; 7.62% (active) with NCI-H322M lung; -5.38% (active) with HOP-62 NSCLC; 3.17% (active) in the assay with NCI-H460 lung; -14.3% (active) in the assay with HOP-92 NSCLC; -16.9% (active) in the assay with NCI-H522 lung. The growth is 3.43% (active) in the assay on A549/ATCC NSCLC; 1.85% (active) in the assay on 786-0 renal; 11.7% in the assay with COLO 205 colon; 17.1% in the assay on DU-145 prostate; 7.39% (active) in the assay on K-562 leukemia; -19.6% (active) in the assay with MALME-3M melanoma. In addition, the growth in the assay on MDA-MB-231 breast is -17.2% (active); with RXF 393 renal, -2.79% (active); with SF-268 CNS, 12.7%; in the assay on SF-295 CNS, -28.5% (active); with SF-539 CNS, 4.31% (active); in the assay with UACC-257 melanoma, -17.4% (active). The growth in the assay on M14 melanoma was 5.11% (active); in the assay with HCT-15 colon, 7.49% (active).
With `O=S(=O)(c1ccc(NC(=S)NC23CC4CC(CC(C4)C2)C3)cc1)N1CCCCC1`, the growth in the assay on NCI-H23 lung is 95.5%; in the assay with NCI-H322M lung, 102%; in the assay with HOP-62 NSCLC, 107%; in the assay on NCI-H460 lung, 36.3%; with HOP-92 NSCLC, -8.91% (active); in the assay with NCI-H522 lung it was 74.3%. Further, the growth with A549/ATCC NSCLC was 72.5%; with 786-0 renal, 92.3%; in the assay with COLO 205 colon, 119%; in the assay with DU-145 prostate it was 41.4%; in the assay on K-562 leukemia, 7.73% (active); in the assay on MALME-3M melanoma it was 86.5%. The growth with MDA-MB-231 breast is 102%; in the assay with RXF 393 renal, 115%; in the assay with SF-268 CNS it was 66.6%; in the assay with SF-295 CNS, 58.1%; in the assay with SF-539 CNS it was 107%; in the assay on UACC-257 melanoma, 96.9%. Also, the figures for the growth in the assay with M14 melanoma and with HCT-15 colon were 72.3% and 82.8%, respectively.
`CCOC(=O)c1sc(-c2ccc(OS(=O)(=O)C[C@]34CCC(CC3=O)C4(C)C)c(C=O)c2)nc1C`: the growth was 28.5% in the assay with NCI-H23 lung; 50.4% in the assay on NCI-H322M lung; 8.26% (active) in the assay with HOP-62 NSCLC; -1.32% (active) in the assay on NCI-H460 lung; 38.4% in the assay on HOP-92 NSCLC; 1.5% (active) with NCI-H522 lung. Moreover, the growth was 15.4% in the assay on A549/ATCC NSCLC; 27.4% in the assay on 786-0 renal; -34.9% (active) with COLO 205 colon; 21.3% with DU-145 prostate; 7.5% (active) in the assay on K-562 leukemia; 38.1% in the assay on MALME-3M melanoma. For the same compound, the growth is 19.7% in the assay on MDA-MB-231 breast; 52.9% with RXF 393 renal; 15% with SF-268 CNS; 26.2% in the assay on SF-295 CNS; 43.2% in the assay with SF-539 CNS; 4.31% (active) with UACC-257 melanoma. Moreover, the growth in the assay with M14 melanoma is 3.97% (active); in the assay with HCT-15 colon, 5.75% (active).
In the case of `COc1cccc2cc(N(C)c3nc(C)nc4ccsc34)ccc12`, the growth in the assay on NCI-H23 lung was 22.3%; in the assay with NCI-H322M lung, 49.8%; in the assay on HOP-62 NSCLC it was 17.1%; in the assay with NCI-H460 lung, 1.59% (active); in the assay with HOP-92 NSCLC, 8.89% (active); with NCI-H522 lung, -15.2% (active). The growth was 7.7% (active) in the assay with A549/ATCC NSCLC; 20.5% in the assay with 786-0 renal; -56.9% (active) in the assay with COLO 205 colon; -4.03% (active) in the assay with DU-145 prostate; 5.29% (active) in the assay with K-562 leukemia; 52.5% in the assay with MALME-3M melanoma. Further, the growth is 28.9% with MDA-MB-231 breast; 40% in the assay on RXF 393 renal; 21.7% in the assay with SF-268 CNS; 3.17% (active) with SF-295 CNS; -15.5% (active) in the assay with SF-539 CNS; 37.7% in the assay with UACC-257 melanoma. Besides, the growth in the assay on M14 melanoma was 9.85% (active); with HCT-15 colon, 0.625% (active).
For `CCN(CCO)CCNc1ccc(C)c2sc3cc(Cl)ccc3c(=O)c12`, the growth was 59.6% with NCI-H23 lung; 47% with NCI-H322M lung; 38.5% with HOP-62 NSCLC; -75.9% (active) with NCI-H460 lung; 4.54% (active) in the assay with HOP-92 NSCLC; 50.2% with NCI-H522 lung. Further, the growth in the assay with A549/ATCC NSCLC was 24.6%; in the assay with 786-0 renal it was -60.1% (active); with COLO 205 colon, -80.9% (active); in the assay on DU-145 prostate, 16.9%; with K-562 leukemia it was -43.6% (active); with MALME-3M melanoma, -27.8% (active). The growth with MDA-MB-231 breast is -42.8% (active); in the assay on RXF 393 renal it was 5.22% (active); in the assay with SF-268 CNS, 44.6%; in the assay with SF-295 CNS, 12.5%; with SF-539 CNS, 73.1%; in the assay with UACC-257 melanoma it was -49.8% (active). The growth in the assay with M14 melanoma was -74.2% (active); in the assay on HCT-15 colon, -44.9% (active).
With `CC[C@]1(O)C[C@@H]2CN(CCc3c([nH]c4ccccc34)[C@@](C(=O)OC)(c3cc4c(cc3OC)N(C)[C@H]3[C@@](O)(C(=O)OC)[C@H](OC(C)=O)[C@]5(CC)C=CCN6CC[C@]43[C@@H]65)C2)C1`, the growth in the assay on NCI-H23 lung is 26.8%; in the assay on NCI-H322M lung, 39.9%; in the assay with HOP-62 NSCLC it was 35%; in the assay with NCI-H460 lung, 4.41% (active); with HOP-92 NSCLC it was -9.28% (active); in the assay with NCI-H522 lung it was 4.5% (active). Further, the growth in the assay with A549/ATCC NSCLC was 17.8%; in the assay with 786-0 renal, 9.87% (active); with COLO 205 colon, -10.8% (active); in the assay with DU-145 prostate, -7.13% (active); in the assay on K-562 leukemia, 15.3%; in the assay on MALME-3M melanoma, 40.9%. Moreover, the growth in the assay with MDA-MB-231 breast was -15.3% (active); in the assay on RXF 393 renal, 22.1%; with SF-268 CNS, 17.3%; in the assay with SF-295 CNS, 8.85% (active); with SF-539 CNS it was -2.89% (active); in the assay with UACC-257 melanoma, 64.4%. In addition, the growth in the assay with M14 melanoma is 3.97% (active); in the assay on HCT-15 colon, 14.6%.
As to `O=c1c(-c2nc3ccccc3[nH]2)cc2ccccc2n1Cc1cn(Cc2ccc(N3CCOCC3)cc2)nn1`, the growth in the assay on NCI-H23 lung is 76.5%; in the assay with NCI-H322M lung it was 68.8%; in the assay on HOP-62 NSCLC, 16.3%; with NCI-H460 lung, 55.3%; in the assay on HOP-92 NSCLC it was 75.9%; with NCI-H522 lung it was 28%. The growth in the assay with A549/ATCC NSCLC is 74.8%; in the assay on 786-0 renal, 57.1%; in the assay on COLO 205 colon, 83.7%; in the assay on DU-145 prostate, 36.9%; in the assay on K-562 leukemia it was 100%; with MALME-3M melanoma it was 64.2%. For the same compound, the growth was 71.5% in the assay with MDA-MB-231 breast; 35.7% in the assay with RXF 393 renal; 22.6% in the assay on SF-268 CNS; 95.4% with SF-295 CNS; 52.6% in the assay with SF-539 CNS; 78.7% in the assay with UACC-257 melanoma. For the same compound, the results for the growth in the assay with M14 melanoma and with HCT-15 colon were 80.1% and 78.6%, respectively.
`COc1ccc(/C=C2\CCC/C(=C\c3ccc(OC)c(OC)c3)C2=O)cc1OC`: the growth is 21.6% in the assay on NCI-H23 lung; 45.4% in the assay on NCI-H322M lung; 28.5% in the assay with HOP-62 NSCLC; -46.5% (active) in the assay with NCI-H460 lung; 106% with HOP-92 NSCLC; -14% (active) in the assay on NCI-H522 lung. Besides, the growth is 13.8% in the assay with A549/ATCC NSCLC; 0.0865% (active) with 786-0 renal; 22.6% in the assay on COLO 205 colon; -33.9% (active) in the assay on DU-145 prostate; 10.6% in the assay on K-562 leukemia; 42.3% with MALME-3M melanoma. The growth with MDA-MB-231 breast was 15%; in the assay with RXF 393 renal, -32.5% (active); with SF-268 CNS, 30.5%; in the assay with SF-295 CNS, 1.26% (active); in the assay with SF-539 CNS, 13.1%; with UACC-257 melanoma it was 14%. For the same compound, the growth with M14 melanoma was -2.63% (active); in the assay with HCT-15 colon, -8.77% (active).
